Data taken from PubChem BioAssay AID504803 (The Scripps Research Institute Molecular Screening Center, 2011).
Hit rate of the full screen: of about 340,000 compounds, about 1,700 (0.5%) were called active. Rule as the data show it: active = inhibition above about 36%; inactive = the rest. The list comes from a sample in which actives are over-represented; it also holds similar structures and randomly drawn compounds.

Each compound was assayed against Serine protease HTRA1 (Homo sapiens) (UniProt Q92743) (assay: HTRA1 serine protease inhibitors, primary screen, biochemical, fluorescence polarization, HTS (AID 504803;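 also: 0% = enzyme with DMSO and 100% = wells lacking enzyme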)). Conditions: recombinant HTRA1, FP-rhodamine activity-based probe, at 5.96 µM, stronger effect = higher value.
Sequence of Serine protease HTRA1 (Homo sapiens) (Q92743 whole entry, looked up): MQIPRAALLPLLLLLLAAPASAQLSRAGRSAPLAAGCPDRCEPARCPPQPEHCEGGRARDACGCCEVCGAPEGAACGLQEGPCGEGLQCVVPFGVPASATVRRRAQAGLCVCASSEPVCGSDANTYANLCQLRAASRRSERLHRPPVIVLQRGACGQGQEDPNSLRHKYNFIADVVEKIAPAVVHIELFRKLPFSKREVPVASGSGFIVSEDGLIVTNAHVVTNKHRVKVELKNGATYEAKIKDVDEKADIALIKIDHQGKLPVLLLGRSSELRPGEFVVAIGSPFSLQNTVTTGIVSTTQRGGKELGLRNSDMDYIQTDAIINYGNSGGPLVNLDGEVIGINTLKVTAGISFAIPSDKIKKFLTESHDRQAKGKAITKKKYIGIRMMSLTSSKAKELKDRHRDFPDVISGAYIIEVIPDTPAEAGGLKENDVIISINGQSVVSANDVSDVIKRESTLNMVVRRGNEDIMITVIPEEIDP

Structure (SMILES) | inhibition
O=C(COC(=O)/C=C/c1cccc(Cl)c1)NCCc1ccccc1 | 4.91% (inactive)
CC(CC(=O)N1CCN(c2ccccc2)CC1)c1ccccc1 (configuration not stated) | -0.5% (inactive)
O=C(O)C1=C(C(=O)O)C2CCC1C2 | 9.01% (inactive)
CCc1cccc(CC)c1N1C(=O)CC(Sc2ccccc2N)C1=O (configuration not stated) | 2.44% (inactive)
O=Nc1c(O)cc(O)c2ccccc12 | 42.4% (active)
C[C@H]1CN([C@@H](C)CO)C(=O)c2cc(C3=CCCCC3)cnc2O[C@@H]1CN(C)C(=O)Cc1ccccc1 | -0.1% (inactive)
Cc1cc(-c2csc(N)n2)c(C)n1Cc1ccccc1 | 37.6% (active)
O=C(CN1CCN(S(=O)(=O)c2cc(Cl)ccc2Cl)CC1)c1ccc(O)c(O)c1 | 39.9% (active)
COc1ccc(N)cc1NC(=O)CN1CCOCC1 | -3.64% (inactive)
COc1ccc(-c2cnc3c(c2)C(=O)N([C@H](C)CO)C[C@@H](C)[C@H](CN(C)Cc2ccccc2)O3)cc1 | -5.18% (inactive)
COc1ccc(-c2ccc3[nH]c4c(c3c2)CCN2C[C@H]3[C@H](C)ON(C)[C@H]3C[C@@H]42)cc1 | 6.55% (inactive)
O=C(CSc1ccc(Cl)cc1)NC1CC1 | 1.09% (inactive)
C[C@H](CO)N1C[C@H](C)[C@@H](CN(C)C(=O)c2cccc(F)c2)Oc2cc(-c3cncnc3)ccc2S1(=O)=O | 2.58% (inactive)
O=C(NCc1nnnn1-c1ccc(Cl)cc1)c1ccc([N+](=O)[O-])o1 | 2.97% (inactive)
Cc1ccc(NC(=O)COc2ccc(/C=N\NC(=O)c3cccnc3)cc2)cc1C | -7.41% (inactive)
C[n+]1ccc(/C=C/c2c[nH]c3ccccc23)cc1 | 2.74% (inactive)
Cc1ccc(-c2nc3ccc(Cl)cn3c2Cc2ccccc2)cc1 | -74.4% (inactive)
Nc1cc(C(=O)N2CCN(c3ccccc3Cl)CC2)ccc1N1CC2CC(C1)c1cccc(=O)n1C2 (configuration not stated) | 2.36% (inactive)
CC1=C(C(=O)N2CCOCC2)CC(CC(=O)NCc2cccc3ccccc23)C(=O)N1CCC1=CCCCC1 (configuration not stated) | -3.43% (inactive)
Oc1c(CN2CCN(c3ccc(F)cc3)CC2)cc(Cl)c2cccnc12 | 50.4% (active)
CCOC(=O)C=Cc1ccc(C(=O)OCC)[nH]1 | 0.68% (inactive)
CSC(=S)N/N=C/c1c[nH]c2ccccc12 | 48.9% (active)
Cc1cc(/C=N/NC(=O)CC2(C)OCCO2)c(C)n1-c1ccc(Cl)c(Cl)c1 | 2.74% (inactive)

Structure (SMILES) | inhibition
COc1ccc(NCCc2ccccn2)cc1 | 3.17% (inactive)
C[C@H]1CN([C@@H](C)CO)C(=O)CCCn2nncc2CO[C@@H]1CN(C)Cc1ccc(Oc2ccccc2)cc1 | -3.08% (inactive)
Cc1ccc(S(=O)(=O)NCCC(=O)OCC(=O)N(C)c2ccccc2)cc1 | 5.9% (inactive)
COc1ccc(N2CCN(C3CC(=O)N(c4ccc5c(c4)OCCO5)C3=O)CC2)cc1 (configuration not stated) | 4.17% (inactive)
O=C(N/N=C\c1cccnc1)c1cc(-c2ccccc2)nc2c(Cl)cccc12 | -44% (inactive)
CC(OC(=O)c1ccc(NC(=O)CC#N)cc1)C(=O)Nc1ccc(S(=O)(=O)N2CCCC2)cc1 (configuration not stated) | -20% (inactive)
C[C@H]1CN([C@@H](C)CO)S(=O)(=O)c2ccc(Br)cc2O[C@H]1CN(C)C(=O)c1cnccn1 | 10.3% (inactive)
CCOC(=O)NNc1cc(C(F)(F)F)ccn1 | -0.2% (inactive)
O=C(Nc1nnc(SCc2ccccc2Cl)s1)c1cccc([N+](=O)[O-])c1 | -3.08% (inactive)
COc1ccc(S(=O)(=O)Nc2ccccc2C(=O)N2CCCC2)cc1C | 1.39% (inactive)
Cc1nc2ccccc2nc1CC(O)(c1ccccc1)c1ccccc1 | -14.1% (inactive)
C[C@H]1Cn2cnc(C(=O)N[C@H](C)c3ccccc3)c2C(=O)N1 | 6.34% (inactive)
COc1ccc(NS(=O)(=O)c2cc(NC(=O)CC(=O)c3ccc([N+](=O)[O-])cc3)ccc2C)cc1 | 45.4% (active)
Nc1ccccc1-c1nc2ccncc2[nH]1 | -6.2% (inactive)
Cc1ccc(-c2ccc(CN3C(C(C)C)C(=O)N(Cc4cn(CCC5OCCO5)nn4)CCS3(=O)=O)cc2)cc1 (configuration not stated) | -29.6% (inactive)
C=C(C)CNC(=S)N/N=C/c1ccccc1OCC(=O)O | 4.14% (inactive)
COc1ccc2oc(=N)c(C(=O)Nc3ccc(Br)cc3)cc2c1 | -1.93% (inactive)
CCN(CC)CCN(C(=O)c1ccc2c(c1)CCCC2)c1nc2c(OC)cccc2s1 | -19.6% (inactive)
COc1ccc(NC(=O)c2cc(=O)[nH]c3ccccc23)cc1S(=O)(=O)N1CCOCC1 | -7.81% (inactive)
O=C(c1ccccc1)N1CCN(c2cc(-c3ccccc3)nc3cc(-c4cccc(Cl)c4)nn23)CC1 | -11.5% (inactive)
Oc1c(CN2CCCC2)cc(COCc2ccccc2)c2cccnc12 | 49.2% (active)
CN1CCN(c2ccncc2S(=O)(=O)N2CCCC2)CC1 | 3.56% (inactive)
CCOc1c2ccc(C(=O)NCc3ccc(OC(F)(F)F)cc3)cc2nn1C | -3.97% (inactive)

Structure (SMILES) | inhibition
Nc1cccc(OCCCCCOc2cccc(N)c2)c1 | 3.94% (inactive)
CCOc1ccc(/C=N/NC(=O)CSc2ccccn2)cc1O | 9.01% (inactive)
CC(=O)Nc1ccc(NS(=O)(=O)c2ccc3c(c2)NC(=O)CC(=O)N3)cc1 | 6.8% (inactive)
C[C@@H]1CN([C@@H](C)CO)C(=O)c2cc(Br)cnc2O[C@H]1CN(C)Cc1ccc(-c2ccccc2)cc1 | -13.1% (inactive)
Cc1ccc(NS(=O)(=O)c2ccc(N/N=C/c3ccccc3OCC(=O)O)c([N+](=O)[O-])c2)c(C)c1 | 37.7% (active)
O=C(O)c1ccc(N/N=C/c2cn(-c3ccccc3)nc2-c2cccs2)cc1 | -11.3% (inactive)
CCC(C)Cn1c(O)cc2nn(-c3nc4ccccc4s3)c(=O)c-2c1C (configuration not stated) | 61.1% (active)
CCC(CO)Oc1cc(NC(=O)c2cccc3ccccc23)c2ncn(C(C)C)c2c1 (configuration not stated) | -25% (inactive)
Cc1ccc(C(=O)NC(C)C(c2cccs2)N2CCOCC2)cc1C (configuration not stated) | 1.64% (inactive)
O=C1c2ccccc2C(=O)c2c1cccc2N1CCN(CCO)CC1 | 9.89% (inactive)
C[C@@H]1CN([C@@H](C)CO)S(=O)(=O)c2ccc(C#Cc3cccc(F)c3)cc2O[C@H]1CN(C)S(=O)(=O)c1cn(C)cn1 | -25.7% (inactive)
O[C@H]1C[C@H](c2ccc(Cl)cc2)N(Cc2cccs2)C[C@@H]1n1cc(C2CC2)nn1 | -46% (inactive)
Cc1cc(/C=N/Nc2ccc([N+](=O)[O-])cn2)c(C)n1-c1cccc(C(=O)O)c1 | 40.5% (active)
Cc1ccc(Nc2nc(-c3ccc(O)cc3O)cs2)nc1 | 37.1% (active)
Cn1c(CCN2CCN(c3ccccn3)CC2)nc2cc(NS(=O)(=O)c3ccc(F)cc3)ccc21 | -0.52% (inactive)
c1ccc(CSc2nnc(-c3ccco3)c(-c3ccco3)n2)cc1 | 42.8% (active)
CCOC(=O)C[C@H]1c2ccc(C(F)(F)F)cc2S(=O)(=O)N1c1ccccc1 | -13.4% (inactive)
O=C(Nc1cc(S(=O)(=O)N2CCOCC2)ccc1Cl)c1cc(=O)c2ccccc2o1 | -4.07% (inactive)
O=C(CN1CCN(Cc2ccccc2)CC1)NC(c1ccccc1)c1ccccc1 | -2.99% (inactive)
CC(C)n1cnc2c(NCc3ccccc3)cc(OCC3CCN(C)CC3)cc21 | 40.1% (active)
CC(C)CNC(=O)C(=O)Nc1ccc(N(C)C)cc1 | 7.37% (inactive)
N#C/C(=C\c1ccc(O)c(O)c1)C(=O)NCc1ccccc1 | 59.1% (active)
CNC(=S)NNC(=O)c1oc2nc(-c3ccccc3)cc(-c3ccco3)c2c1N | 51.7% (active)

Structure (SMILES) | inhibition
Cc1cc(=O)oc2cc(OCC(=O)N3CCN(c4ccc(F)cc4)CC3)c(Cl)cc12 | 4.27% (inactive)
O=[N+]([O-])c1cc(Cl)cc(/C=N/NC(=S)Nc2cc(S(=O)(=O)N3CCOCC3)ccc2Cl)c1O | 45.7% (active)
N#CC1(Nc2ccc3c4c(cccc24)CC3)CCCCC1 | 33.2% (inactive)
CC(=O)c1ccc(N2CCN(C(=O)CCc3ccccc3)CC2)cc1 | 2.82% (inactive)
COc1ccc(C=C2CCC3C(CCCC34OCCO4)C2=O)cc1 (configuration not stated) | -8.69% (inactive)
C[C@H]1CN([C@@H](C)CO)C(=O)CCCn2cc(nn2)CO[C@@H]1CN(C)S(=O)(=O)c1ccc(-n2cccn2)cc1 | -3.1% (inactive)
NC(=O)CSC1=Nc2ccccc2C2=NC(CCC(=O)NCc3ccc(F)cc3)C(=O)N12 (configuration not stated) | 1.09% (inactive)
CCOc1ccc(CCN2C(=O)c3cccnc3C2=O)cc1OCC | -1.21% (inactive)
Nc1ccc(C(=O)Nc2ccccc2N)cc1 | 6.6% (inactive)
CCCc1cc(-c2n[nH]c(=S)n2Cc2ccccc2)cs1 | -3.06% (inactive)
O=C1NC(Cc2ccccc2)c2nc3ccc(Br)cc3c(=O)n2-c2cc3ccccc3cc21 (configuration not stated) | -54.3% (inactive)
O=C(c1cc(S(=O)(=O)N2CCOCC2)ccc1Cl)N1CCOCC1 | 2.81% (inactive)
COCC1CCCCN1C(=O)c1cc(COc2ccc(C)c(C)c2)on1 (configuration not stated) | -4.09% (inactive)
COCCNC(=O)/C(C#N)=C/c1cccc(OCc2ccccc2)c1 | -21.2% (inactive)
NNc1cccc(C=Cc2ccccc2)cc1=O | 61.4% (active)
CCOC(=O)CC(NC(=O)C1c2ccccc2Oc2ccccc21)c1ccc(C)cc1 (configuration not stated) | -3.25% (inactive)
CC(C)[C@H](NC(=O)c1ccccc1F)C(=O)Nc1cccc(S(=O)(=O)N2CCOCC2)c1 | 0.83% (inactive)
Clc1ccc(C2=CSC3=Nc4cccc5cccc(c45)N23)cc1 | 44.2% (active)
Cc1cc(C(=O)N/N=C/c2ccc(O)c([N+](=O)[O-])c2)c(C)n1-c1ccc(F)cc1 | 45.1% (active)
Cc1c(CCC(=O)O)c(=O)oc2c(C)c(OCc3ccccc3Cl)ccc12 | -1.83% (inactive)
C[C@H](O)[C@@H]1C(=O)N2CCc3c([nH]c4ccccc34)[C@@H]2C[C@@H]1N(C)C(=O)Nc1ccc(F)cc1 | -1.56% (inactive)
CCCc1c(C)nc2scc(-c3ccc(Cl)cc3)n2c1=O | 0.07% (inactive)
C[C@@H]1CN([C@@H](C)CO)C(=O)c2cc(Br)cnc2O[C@@H]1CN(C)C(=O)C1CCCCC1 | 2.18% (inactive)
